Measured values taken from PubChem BioAssay.
Calls of active or inactive are those of the source.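 How the source made its calls, unless noted: active means visually confirmed hit in the image check and inhibition above 20%; inconclusive means visually confirmed hit but inhibition not above 20%; inactive means no visual hit in the image check.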

How the values were obtained:
[1] = inhibitors of TNFa-induced NFkB p65 translocation, primary screen, imaging, HUVEC, MLSMR starter and 10KST1 sets (AID 438;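 active means inhibition above 20% together with a positive visual image hit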;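 further: compound added about 3h40 before a 20 min TNFalpha stimulation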;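 on inhibition: signal is the nuclear over cytoplasmic p65 intensity ratio per well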); conditions: HUVEC TNFa-induced p65 nuclear translocation; cell count: measured here: nuclei count (cytotoxicity indicator), at 2.08 µM; inhibition: at 2 µM, stronger effect = higher value, 0% TNFa-plus-vehicle, 100% no-TNFa wells
[2] = inhibitors of mutant huntingtin aggregation, primary screen, imaging, exon1htt(103Q)mCFP cells, high-content imaging (AID 483;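 active means visual image review flags a hit and inhibition of aggregation exceeds 20%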;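 further: compound exposure lasted 3 days before fixation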;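 on nuclei count: percent of the per-plate median nuclei count of sample wells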); conditions: exon1htt(103Q)mCFP cell line, aggregate imaging, at 2 µM; inhibition of aggregation: stronger effect = higher value; nuclei count: measured here: cell count, toxicity
[3] = inhibitors of E-selectin induction by TNFa, primary screen, imaging, HUVEC, immunofluorescence, MLSMR starter and 10KST1 sets (AID 487); conditions: HUVEC TNFalpha-induced E-selectin immunofluorescence imaging, at 2 µM; inhibition: stronger effect = higher value; nuclei count: measured here: cell number, toxicity;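 on inhibition: signal is fraction of cell area covered by stained E-selectin grains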;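 on nuclei count: 100% = median nuclei count of all wells on the same plate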
[4] = target: Voltage-gated potassium channel subunit beta-2 (Rattus norvegicus) (UniProt P62483); experiment: KvBeta enzyme negative modulators, primary screen, biochemical, NADPH fluorescence (AID 622;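 active means fluorescence slope higher than the sample average by over 3 SD, cut at about -0.22 in these data, passing the limit was not always enough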;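 further: slope of raw intensity against log time taken from 70 to 1610 s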); conditions: recombinant KvBeta, 4-cyanobenzaldehyde reduction, at 10 µM, stronger effect = higher value
[5] = target: Voltage-gated potassium channel subunit beta-2 (Rattus norvegicus) (UniProt P62483); experiment: KvBeta positive modulators, primary screen, biochemical, NADPH fluorescence (AID 623;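 active means NADPH fluorescence slope more negative than the mean of all samples by about 3 SD, 99.7% confidence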;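 further: fluorescence intensity change per second fitted from 20 to 320 s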); conditions: Recombinant KvBeta, NADPH fluorescence decrease slope, 10 min; at 10 µM; stronger effect = lower value
[6] = target: Alpha-2C adrenergic receptor (Homo sapiens) (UniProt P18825); experiment: modulators of alpha2C/GIRK thallium flux, primary screen, cell-based, HEK293 alpha2C/GIRK1/2 (AID 624;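 active means fluorescence slope after compound addition differing from the mean of all screened samples at 99.7% confidence, in either direction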;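 further: slope of fluorescence ratio to pre-addition baseline per second over 15 to 24 s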); conditions: thallium flux BTC fluorescence, at 10 µM, actives lie on both sides
[7] = inhibitors of Sendai virus-induced IRF3 signaling, primary screen, TLR/RLR signaling modifier project, cell-based, Sendai virus stimulus, luciferase, 10K MLSCN set (AID 602276;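 active means inhibition at or above 50% at 10 µM; inactive means inhibition below 50%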;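 further: firefly luciferase from ISG56 promoter only with Renilla not read in this screen; 0% = Sendai virus plus DMSO and 100% = medium plus DMSO without virus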); conditions: HEK293 RL24 IRF3 luciferase reporter, at 10 µM, stronger effect = higher value
[8] = inhibitors of poly I:C-induced TLR3 signaling, primary screen, cell-based, poly I:C stimulus, luciferase, 10K MLSCN set (AID 602277;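 active means inhibition of the reporter signal at or above 50%; inactive means inhibition below 50%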); conditions: HEK293-TLR3 RL24 IRF3 luciferase reporter, at 10 µM, stronger effect = higher value

Chain of Voltage-gated potassium channel subunit beta-2 (Rattus norvegicus) (P62483 whole entry, looked up): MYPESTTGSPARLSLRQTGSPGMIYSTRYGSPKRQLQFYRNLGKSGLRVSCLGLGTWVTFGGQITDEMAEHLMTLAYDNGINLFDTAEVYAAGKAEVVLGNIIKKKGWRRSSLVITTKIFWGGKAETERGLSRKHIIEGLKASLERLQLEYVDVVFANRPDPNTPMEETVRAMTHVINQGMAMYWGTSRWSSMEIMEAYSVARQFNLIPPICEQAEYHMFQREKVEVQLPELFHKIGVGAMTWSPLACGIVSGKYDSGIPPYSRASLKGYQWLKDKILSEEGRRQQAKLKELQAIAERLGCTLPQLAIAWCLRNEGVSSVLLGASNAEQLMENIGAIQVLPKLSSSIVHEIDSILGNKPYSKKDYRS
Chain of Alpha-2C adrenergic receptor (Homo sapiens) (P18825 whole entry, looked up): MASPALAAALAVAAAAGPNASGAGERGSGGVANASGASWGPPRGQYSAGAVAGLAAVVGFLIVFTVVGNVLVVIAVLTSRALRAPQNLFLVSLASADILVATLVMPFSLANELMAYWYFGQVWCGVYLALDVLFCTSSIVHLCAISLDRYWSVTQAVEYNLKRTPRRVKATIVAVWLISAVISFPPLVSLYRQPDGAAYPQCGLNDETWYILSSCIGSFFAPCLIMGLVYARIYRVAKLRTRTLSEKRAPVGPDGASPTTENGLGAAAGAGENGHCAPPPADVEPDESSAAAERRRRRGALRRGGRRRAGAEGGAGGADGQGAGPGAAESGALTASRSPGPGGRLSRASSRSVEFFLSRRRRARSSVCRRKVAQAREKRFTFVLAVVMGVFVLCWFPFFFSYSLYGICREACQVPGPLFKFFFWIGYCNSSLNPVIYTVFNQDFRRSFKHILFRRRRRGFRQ

Row | SMILES | cell count [1] | inhibition [1] | inhibition of aggregation [2] | nuclei count [2] [%] | inhibition [3] | nuclei count [3] [%] | fluorescence slope [4] | NADPH fluorescence slope [5] | slope [6] | inhibition [7] | inhibition [8]
1 | CC1(C)OC(=O)N(c2cccnc2)C1(C)O (centres undefined) | 597 | 8.1% (inactive) | -2.8% (inactive) | 101 | 41.8% (inactive) | 104 | -0.401 (inactive) | -2.3e-05 (inactive) | 0.00628 (inactive) | 13.3% (inactive) | 19.9% (inactive)
2 | O=C(COc1ccccc1)Nc1ccccc1N1CCN(c2ccccc2)CC1 | 672 | 10.8% (inactive) | -7.4% (inactive) | 84.2 | -71.5% (inactive) | 110 | -0.609 (inactive) | -3.5e-05 (inactive) | 0.00412 (inactive) | 16.7% (inactive) | 3.18% (inactive)
3 | O=C(CC(Cc1ccccc1)C(=O)O)NCCc1ccc2c(c1)OCO2 (centres undefined) | 775 | -6.3% (inactive) | -0.6% (inactive) | 107 | -161% (inactive) | 145 | -0.424 (inactive) | -3.2e-05 (inactive) | 0.00395 (inactive) | -2.67% (inactive) | 23.4% (inactive)
4 | O=S(=O)(c1ccc(S(=O)(=O)N(Cc2ccco2)Cc2ccccc2Cl)cc1)N1CCCC1 | 818 | -6.1% (inactive) | -2.8% (inactive) | 108 | -38.1% (inactive) | 126 | -0.587 (inactive) | -3.1e-05 (inactive) | 0.00951 (inactive) | 8.74% (inactive) | 28% (inactive)
5 | O=C(NC(=O)c1ccc(Cl)cc1)Nc1cc(N2CCCCC2)ncn1 | 333 | 5.5% (inactive) | 11.3% (inactive) | 85.1 | -70% (inactive) | 89.5 | -0.48 (inactive) | -4.9e-05 (inactive) | 0.00674 (inactive) | 13.2% (inactive) | 9.71% (inactive)
6 | CC(C)(C)C1=Nn2c(nnc2-c2n[nH]c3c2CCC3)SC1 | 385 | 6% (inactive) | -24.6% (inactive) | 100 | -30.7% (inactive) | 87.6 | -0.521 (inactive) | -1.7e-07 (inactive) | 0.00435 (inactive) | 14.9% (inactive) | 15.7% (inactive)
7 | C/C(N)=C(/C#N)C(=O)COC(=O)c1cc(S(=O)(=O)N2CCCCC2)ccc1C | 508 | 7.7% (inactive) | -28.1% (inactive) | 104 | 12.6% (inactive) | 85.7 | -0.366 (inactive) | 1.2e-05 (inactive) | 0.00665 (inactive) | 7.49% (inactive) | 6.72% (inactive)
8 | CCc1nccn1S(=O)(=O)c1ccc(C)c(C)c1 | 603 | -11.5% (inactive) | 7% (inactive) | 94 | -33% (inactive) | 117 | -0.618 (inactive) | -5.2e-05 (inactive) | 0.00545 (inactive) | 7.1% (inactive) | 12.9% (inactive)
9 | CCOC(=O)c1sc(NC(=O)COC(=O)Cn2cnc3ccccc32)c(C(=O)OCC)c1C | 398 | 4.3% (inactive) | 2.6% (inactive) | 90.6 | -109% (inactive) | 115 | -0.613 (inactive) | -3e-05 (inactive) | 0.00913 (inactive) | 13.7% (inactive) | -7.45% (inactive)
10 | Cc1[nH]c2c(C)cccc2c(=O)c1Br | 440 | 6.7% (inactive) | 12.7% (inactive) | 106 | 30.1% (inactive) | 85.5 | -0.584 (inactive) | -7.5e-05 (inactive) | 0.0031 (inactive) | 14.8% (inactive) | 7.69% (inactive)
11 | Cn1c(SCC(=O)c2ccc(-c3ccccc3)cc2)nnc1-c1ccco1 | 248 | 4.3% (inactive) | 5.3% (inactive) | 67.6 | -7.1% (inactive) | 118 | -0.516 (inactive) | -5.4e-05 (inactive) | 0.0027 (inactive) | 3.76% (inactive) | 1.41% (inactive)
12 | COC(=O)Cn1ncc2c(C)n(Cc3ccccc3)c(C)c2c1=O | 732 | -5.2% (inactive) | 15.7% (inactive) | 88.1 | -72.2% (inactive) | 122 | -0.563 (inactive) | -2.4e-05 (inactive) | 0.00743 (inactive) | -29.4% (inactive) | -89.1% (inactive)
13 | CS(=O)(=O)N1CCCC(C(=O)NCCCN2CCc3ccccc3C2)C1 (centres undefined) | 228 | 3.4% (inactive) | 10.5% (inactive) | 83.5 | 35.8% (inactive) | 83.4 | -0.54 (inactive) | -1.5e-05 (inactive) | 0.00591 (inactive) | -8.77% (inactive) | 5.97% (inactive)
14 | O=C(CN1CCN(C2CCCCC2)CC1)Nc1ccccc1-c1ccccc1 | 273 | 18.4% (inactive) | 16.3% (inactive) | 110 | -7.3% (inactive) | 105 | -0.609 (inactive) | -3.4e-05 (inactive) | 0.00596 (inactive) | 2.95% (inactive) | 24.7% (inactive)
